PI4K2A block = inhibitors of human PI4K2A. Q9BTU6. purified PI4K2A, ADP-Glo luminescence, 1 h; hits give low values. activity change, negative = inhibition, % at 76.9 µM. hit rate 0.13% among 420,000; in the data active = activity change below about -50%; inconclusive = mostly about -30% to -49%
Target sequence (Q9BTU6 whole entry, looked up): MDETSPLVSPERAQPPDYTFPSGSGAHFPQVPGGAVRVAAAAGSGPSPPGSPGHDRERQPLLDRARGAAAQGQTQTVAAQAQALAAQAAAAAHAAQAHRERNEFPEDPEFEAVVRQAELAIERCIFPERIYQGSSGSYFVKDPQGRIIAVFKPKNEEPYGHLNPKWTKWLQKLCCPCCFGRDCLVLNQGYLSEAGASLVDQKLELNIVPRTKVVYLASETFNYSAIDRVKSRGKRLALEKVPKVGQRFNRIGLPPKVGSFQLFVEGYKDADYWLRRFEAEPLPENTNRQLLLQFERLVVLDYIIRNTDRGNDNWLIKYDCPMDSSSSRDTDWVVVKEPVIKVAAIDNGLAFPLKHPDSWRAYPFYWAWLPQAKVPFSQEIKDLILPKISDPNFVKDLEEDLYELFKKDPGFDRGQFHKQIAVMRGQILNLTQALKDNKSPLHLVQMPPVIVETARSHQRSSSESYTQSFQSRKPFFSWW
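ADP-Glo luminescence measured ADP generated by PI4K2A enzyme (4 ug/mL before mixing) with 1.2 mM PI substrate (pre-mix) and 300 microM ATP (pre-mix). Tris pH7.5 buffer with MgCl2, Triton X-100; 1 h reaction at ambient temperature.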
Pin1 inhibitor = inhibitors of human Pin1 | Potency, µM (highest dose often 115 µM), most hits filed as inhibitors | AID 504891 | Pin1 FP peptide displacement, HiFluor488, 10 min | hit rate 0.009% among 390,000 | Q13526; active = well fitted inhibition curve with a large enough effect in the polarisation, with a control signal flat, not every such curve was filed as active; inconclusive = small, poorly fitted or top-dose-only effect, or effect the other way, or a change in a side signal; inactive = no such curve, though single readings can be large or run the other way; the % refers to the polarisation
Target sequence (Q13526 whole entry, looked up): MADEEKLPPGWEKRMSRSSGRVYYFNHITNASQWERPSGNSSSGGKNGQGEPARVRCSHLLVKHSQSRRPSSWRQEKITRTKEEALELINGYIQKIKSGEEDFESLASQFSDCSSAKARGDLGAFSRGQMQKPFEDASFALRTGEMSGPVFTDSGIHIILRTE
Tb PFK block = blocks T. brucei phosphofructokinase | T. brucei PFK, ADP-Glo luminescence | Potency, µM (highest dose often 57.5 µM), hits mostly inhibitors | hit rate 0.17% among 330,000 | AID 485367; also: nearly all actives have a fitted effect of over 60% in size
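Luminescent ADP detection (ADP-Glo, two-step: ATP depletion then ADP-to-ATP conversion for luciferase) reported PFK activity after 45 min room-temperature reaction of 1.25 nM enzyme with 0.5 mM F6P and 0.1 mM ATP at pH 8.0.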
USP2a inh = USP2a (human) protease inhibition. hit rate 0.01% among 330,000. Potency, µM (doses to about 38.3 µM), hits mostly inhibitors. USP2 core, Ub-CHOP2 coupled fluorogenic reporter, 485/531. O75604
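Deubiquitinase activity read as fluorescence (485/531 nm) after Ub-CHOP2 cleavage activates the enterokinase reporter on its substrate; USP2 core 10nM, Ub-CHOP2 and substrate 25nM each, 30min compound preincubation then 60min RT; data normalized to NEM, curves fitted.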
PGK inhibitor = inhibitors of T. brucei phosphoglycerate kinase | PGK/GAPDH coupled, Kinase-Glo luminescence, 60 min | Potency, µM (titrated, usually from 57.5 µM), actives largely listed as inhibitors | hit rate 0.043% among 380,000 | AID 602233; also: nearly all actives have a fitted effect of over 60% in size
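Luminescent ATP detection (Kinase-Glo Plus) follows a 60-minute room-temperature incubation, with wells lacking PGK as controls. Buffer: 100 mM TEA (pH 7.6), 5 mM MgCl2, 0.01% Tween-20. Coupling enzyme GAPDH (100 nM final) supplies unstable 1,3-BPG in-well.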
A number is an active result. Compounds with a hit are over-represented: about 0.28% of the library has one in this group of screens. Unless noted, calls follow the shape of the dose curve; as a rule, active = well fitted curve in the direction sought with a large enough effect; inconclusive = small, poorly fitted or top-dose-only effect, or another doubt; inactive = no such curve, though single readings can be large; an effect the other way counts as inactive or inconclusive.

How did c1ccc(-c2nc(-c3ccccn3)no2)cc1 do in these assays?
PI4K2A block: inconclusive; Pin1 inhibitor: inactive; Tb PFK block: inconclusive; USP2a inh: inactive

What do the screens show for `CCCc1ccc(C(=O)O/N=C(\N)c2ccccn2)cc1`?
PI4K2A block: -85; Pin1 inhibitor: inactive; Tb PFK block: inactive; USP2a inh: inactive; PGK inhibitor: inconclusive

What do the screens show for `O=[N+]([O-])c1cc(/C=N\Nc2nccs2)ccc1O`?
Tb PFK block: 9.5µM; USP2a inh: inconclusive

What do the screens show for `Cc1cc(O)c2c(c1)C(=O)[C@@]13C(=C2O)C(=O)[C@H]2C(O)[C@@H]1[C@H]1C(O)[C@@H]3C(=O)C3=C(O)c4c(O)cc(C)cc4C(=O)[C@@]312` (stereo partly specified)?
PI4K2A block: -76

Results for CC(C)Oc1cccc(-c2ccnc(N3CCC(C(N)=O)CC3)n2)c1 ?
Pin1 inhibitor: inactive

How did Cc1csc(CNc2ncnc3cc(-c4ccc5c(c4)OCO5)ccc23)n1 do in these assays?
Pin1 inhibitor: inactive

How did Cc1ccc(CNC(=O)CCS(=O)(=O)c2ccc(Br)cc2)cc1 do in these assays?
PI4K2A block: inactive; Tb PFK block: inconclusive; USP2a inh: inactive; PGK inhibitor: inconclusive

How did COC(=O)c1sccc1NC(=O)Nc1ccc(OC)cc1 do in these assays?
PI4K2A block: -57; Pin1 inhibitor: inactive; Tb PFK block: inactive; USP2a inh: inactive; PGK inhibitor: inconclusive

Results for COC(=O)c1sccc1NC(=O)Nc1cc(OC)ccc1OC ?
PI4K2A block: inactive; Pin1 inhibitor: inactive; Tb PFK block: inconclusive; USP2a inh: inactive; PGK inhibitor: inactive

How did NC(=O)C1CCN(c2nccc(-c3ccc4c(c3)OCCCO4)n2)CC1 do in these assays?
Pin1 inhibitor: inactive

How did N#Cc1c(N)n(C2OC(CO)C(O)C2O)c2ncnc(N)c12 (stereo unspecified) do in these assays?
PI4K2A block: -62; Pin1 inhibitor: inactive; PGK inhibitor: inactive

What do the screens show for `COC(=O)CCC(=O)OC1(C)C(=O)C2=CN(Cc3ccc(OC)cc3)C(c3ccc(OC)cc3)=CC2=C(Br)C1=O` (stereo unspecified)?
PI4K2A block: inactive; Pin1 inhibitor: inconclusive; PGK inhibitor: inactive

What do the screens show for `CC1=C(C)CS(=O)N(S(=O)(=O)c2ccccc2)C1` (stereo unspecified)?
PI4K2A block: inactive; Pin1 inhibitor: inactive; Tb PFK block: inactive; USP2a inh: inactive; PGK inhibitor: inactive

Results for COc1cccc(C(=O)O/N=C(\N)c2ccccn2)c1 ?
PI4K2A block: -73; Pin1 inhibitor: inactive; Tb PFK block: inconclusive; USP2a inh: inactive; PGK inhibitor: 14µM

What do the screens show for `CN1C(=O)NC(=O)/C(=C/c2ccc([N+](=O)[O-])o2)C1=O`?
PI4K2A block: inconclusive; Pin1 inhibitor: inconclusive; Tb PFK block: inconclusive; USP2a inh: inactive; PGK inhibitor: 14µM

What do the screens show for `Cc1cccc([S+](=O)([O-])NC2CCN(C#N)CC2)c1`?
Pin1 inhibitor: inactive

How did Cc1ccc(-c2nc(-c3ccccn3)no2)cc1Cl do in these assays?
PI4K2A block: inconclusive; Pin1 inhibitor: inactive; Tb PFK block: inactive; USP2a inh: inactive; PGK inhibitor: inactive

How did Cc1ccc(-c2nc(-c3ccccn3)no2)cc1 do in these assays?
PI4K2A block: -75; Pin1 inhibitor: inactive; Tb PFK block: inconclusive; USP2a inh: inactive; PGK inhibitor: inconclusive

What do the screens show for `Cc1ccc(Cl)cc1N1CCN(C(=O)c2cc3ccc4cccnc4c3[nH]2)CC1`?
PI4K2A block: -76; Pin1 inhibitor: inactive; PGK inhibitor: inactive

Results for Cc1cc(C)c2c(n1)sc1c(O)cc(=O)[nH]c12 ?
PI4K2A block: inactive; Tb PFK block: inactive; USP2a inh: inactive; PGK inhibitor: inactive

What do the screens show for `CN1CCN(c2ccc(Nc3nn4c(=O)c5ccccc5nc4s3)cc2)CC1`?
Pin1 inhibitor: inactive

What do the screens show for `COc1cccc2nc3cc(C)c(C)cc3nc12`?
PI4K2A block: -75; Pin1 inhibitor: inactive; Tb PFK block: inconclusive; USP2a inh: inactive; PGK inhibitor: inactive

Results for Cn1nc(-c2ccccn2)nc2c(=O)n(C)c(=O)nc1-2 ?
PI4K2A block: -63; Tb PFK block: inactive; USP2a inh: inactive; PGK inhibitor: inconclusive

What do the screens show for `COc1ccc(-c2ccc3ncnc(NCc4cccs4)c3c2)cc1`?
Pin1 inhibitor: inactive

What do the screens show for `Nc1cccnc1Sc1cccc(Cl)c1`?
PI4K2A block: -69; Pin1 inhibitor: inconclusive; Tb PFK block: inconclusive; USP2a inh: inactive; PGK inhibitor: inactive

Results for O=C(CN1CCC(O)CC1)N1c2ccccc2C=Cc2ccccc21 ?
PI4K2A block: inactive; Pin1 inhibitor: inactive; Tb PFK block: inactive; USP2a inh: 10µM; PGK inhibitor: inactive

Results for Cc1ccc(-c2ccc(C(=O)NCc3ccccc3)o2)c2ccccc12 ?
PI4K2A block: inactive; Pin1 inhibitor: inactive; Tb PFK block: inactive; USP2a inh: inactive; PGK inhibitor: inactive

How did COc1ccc(C2=CC3=C(Br)C(=O)C(C)(O)C(=O)C3=CO2)cc1 (stereo unspecified) do in these assays?
PI4K2A block: inconclusive; Pin1 inhibitor: inconclusive; Tb PFK block: inactive; USP2a inh: inactive; PGK inhibitor: 20µM

What do the screens show for `Cc1cc(O)c2c(c1)C(=O)[C@@]13Oc4c5c(c(O)c6c(O)cc(C)cc46)C(=O)C[C@H](O)[C@H]5[C@@H]1[C@@H](O)CC(=O)C3=C2O`?
PI4K2A block: inactive; Pin1 inhibitor: inconclusive; PGK inhibitor: inactive

What do the screens show for `CC1CCCCC1NC(=O)COC(=O)c1c2c(nc3ccccc13)/C(=C\c1ccco1)CC2` (stereo unspecified)?
PI4K2A block: -67; PGK inhibitor: inactive

How did N/C(=N\OC(=O)c1ccc2ccccc2c1)c1ccccn1 do in these assays?
PI4K2A block: -58; Pin1 inhibitor: inactive; Tb PFK block: inactive; USP2a inh: inactive; PGK inhibitor: inconclusive

What do the screens show for `c1ccc(-c2ccc(-c3nc(-c4ccccn4)no3)cc2)cc1`?
PI4K2A block: -94; Pin1 inhibitor: inactive; Tb PFK block: inactive; USP2a inh: inactive

Source: PubChem (National Center for Advancing Translational Sciences (NCATS))
